Consider 40 molecules from PubChem BioAssay (Tox21).

SMILES strings stand for the structures. Calls of active or inactive are those of the source. Entries that show only a call come without a potency. The call rests on the fitted dose curve.
Potency means the concentration at half of the fitted maximal effect.

The assay deals with Acetylcholinesterase (Homo sapiens) (UniProt P22303). As to the kind of experiment: Acetylcholinesterase (AChE) small molecule antagonists: enzyme-based qHTS assay (AID 1347397). Further: nearly all actives have a fitted effect of over 55% in size. The conditions noted are these: Potency: AChE enzyme activity inhibition; series mostly up to 115 µM. The text has this: National Center for Advancing Translational Sciences [NCATS]
Chain of Acetylcholinesterase (Homo sapiens) (P22303 whole entry, looked up): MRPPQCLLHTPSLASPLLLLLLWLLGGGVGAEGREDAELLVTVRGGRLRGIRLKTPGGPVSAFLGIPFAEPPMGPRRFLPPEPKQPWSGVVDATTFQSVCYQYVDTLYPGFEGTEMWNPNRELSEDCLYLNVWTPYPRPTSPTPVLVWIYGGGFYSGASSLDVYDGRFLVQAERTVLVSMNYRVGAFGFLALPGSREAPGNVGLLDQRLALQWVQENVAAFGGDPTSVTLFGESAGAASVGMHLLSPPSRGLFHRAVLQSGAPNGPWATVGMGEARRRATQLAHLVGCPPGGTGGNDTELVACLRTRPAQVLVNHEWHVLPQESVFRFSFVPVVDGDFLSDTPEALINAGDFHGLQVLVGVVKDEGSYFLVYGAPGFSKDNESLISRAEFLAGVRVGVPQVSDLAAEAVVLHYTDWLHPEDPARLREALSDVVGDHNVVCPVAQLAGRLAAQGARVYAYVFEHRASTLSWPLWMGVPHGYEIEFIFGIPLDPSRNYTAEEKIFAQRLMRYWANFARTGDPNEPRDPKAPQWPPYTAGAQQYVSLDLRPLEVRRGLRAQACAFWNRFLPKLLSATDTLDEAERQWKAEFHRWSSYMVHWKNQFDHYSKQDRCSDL
Division of Preclinical Innovation [DPI]
U.S. Environmental Protection Agency [EPA]
National Institutes of Environmental Health Sciences [NIEHS]
National Toxicology Program [NTP]
U.S. Food and Drug Administration [FDA]
Acetylcholinesterase (AChE) is the primary cholinesterase in the body that hydrolyzes a key neurotransmitter, acetylcholine. Inhibition of AChE activity can lead to neurotoxicity. The known inhibitors include organophosphorous pesticides (OP), chemical warfare agents, drugs, and various phytochemicals.
An enzyme-based assay with the recombinant human AChE and Amplite Colormetric acetylcholinesterase assay kit (AAT Bioquest, Sunnyvale, CA) was used to evaluate the chemicals in the Tox21 10K library that inhibit AChE activity. The assay uses 5, 5-dithiobis-(2-nitrobenzoic acid) (DTNB) to quantify the thiocholine produced from the hydrolysis of acetylthiocholine by AChE.
Tox21 Assay Protocol Summary:
For the enzyme-based AChE assay, recombinant human AChE (50 mU/mL) in 4 uL/well was dispensed into black, clear-bottom 1536-well plates using a Multidrop Combi dispenser (Thermo Scientific, MA). Then, 23 nL of compound or DMSO (vehicle control) was transferred into the assay plates by a Pintool Station (Wako Automation, CA). The plates were incubated for 30 min at room temperature, followed by the addition of 4 uL of colorimetric detection cocktail solution (DTNB, acetylthiocholine) into each well using a Flying Reagent Dispenser (Beckman Coulter, CA) and then 10 min incubation at room temperature.
Consider `CCN1CCC2(CC1)COc1cc3c(cc12)N(C(=O)c1ccc(-c2ccc(-c4nnc(C)o4)cc2C)cc1)CC3`, for which the Potency is 32.8 µM (active).

`CCO/N=C(\CC)C1=C(O)CC(c2c(C)cc(C)cc2C)CC1=O` (stereo not given): the Potency result is “inactive”.

For `CCOP(=O)(OCC)Oc1cc(C)nc(C(C)C)n1`, the Potency was 5.67 µM (active).

For the molecule `CN(C)C(=S)SSC(=S)N(C)C`, the Potency entry is “inactive”.

As for `CC1(C)C(C=C(Cl)Cl)C1C(=O)OC(C#N)c1ccc(F)c(Oc2ccccc2)c1` (stereo not given), the Potency entry was “inactive”.

In the case of `CCCCN(CCCC)C(=S)S`, the Potency entry is “inactive”.

With `CCOC(=O)CCN(SN(C)C(=O)Oc1cccc2c1OC(C)(C)C2)C(C)C`, the Potency is 0.1 µM (active).

Turning to `Oc1cc(Cl)c(Cl)c(Cl)c1Cl`, the Potency entry was “inactive”.

As for `ClSC(Cl)(Cl)Cl`, the Potency entry was “inactive”.

On to `Cc1ccc(C)c2ccccc12`, for which the Potency result is “inactive”.

Consider `CCCN`, for which the Potency entry is “inactive”.

Take `COC(=O)C(C)N(C(=O)c1ccco1)c1c(C)cccc1C` (stereo not given): the Potency result was “inactive”.

With `O=C1C2(Cl)C3(Cl)C4(Cl)C(Cl)(Cl)C5(Cl)C3(Cl)C1(Cl)C5(Cl)C24Cl` (stereo not given), the Potency entry is “inactive”.

In the case of `C=Cc1cccc(CCl)c1`, the Potency result was “inactive”.

`C=C(C)C(=O)[O][Sn]([CH2]CCC)([CH2]CCC)[CH2]CCC`: the Potency entry was “inactive”.

`CC(=O)[O][Sn]([c]1ccccc1)([c]1ccccc1)[c]1ccccc1`: the Potency result is “inactive”.

On to `COP(=S)(NC(C)C)Oc1ccc(C)cc1[N+](=O)[O-]` (stereo not given), for which the Potency entry was “inactive”.

Regarding `O=C(O)[C@H](O)[C@@H](O)C(=O)O`, the Potency result was “inactive”.

Consider `S=C=Nc1ccccc1`, for which the Potency result is “inactive”.

Regarding `CNC(=O)Oc1cc(C)cc(C(C)C)c1`, the Potency is 0.399 µM (active).

For `CCCCCON=O`, the Potency result was “inactive”.

On to `C=CCOC(=O)c1ccccc1N`, for which the Potency entry was “inactive”.

Regarding `CCCCC/C=C\C/C=C\C/C=C\C/C=C\CCCC(=O)NCC(=O)O`, the Potency entry is “inactive”.

Turning to `CC(C)(C)c1ccc(OP(=O)(Oc2ccccc2)Oc2ccccc2)cc1`, the Potency was 22.6 µM (active).

As to `CC(Cc1ccc2c(c1)OCO2)NO` (stereo not given), the Potency entry was “inactive”.

With `CC1CN1` (stereo not given), the Potency result is “inactive”.

In the case of `O=[N+]([O-])c1cc(C(F)(F)F)c(Cl)c([N+](=O)[O-])c1Nc1ncc(C(F)(F)F)cc1Cl`, the Potency result was “inactive”.

In the case of `CCCCC(CC)COC(=O)c1ccccc1C(=O)OCC(CC)CCCC` (stereo not given), the Potency entry is “inactive”.

As for `O=C(CCCCl)c1ccc(F)cc1`, the Potency result is “inactive”.

`C#CCO`: the Potency result is “inactive”.

On to `CCCCON=O`, for which the Potency result is “inactive”.

Regarding `CCC(C)c1cccc(C(C)CC)c1O` (stereo not given), the Potency entry is “inactive”.

`CO/N=C(\C(=O)OC)c1ccccc1CO/N=C(\C)c1cccc(C(F)(F)F)c1`: the Potency entry was “inactive”.

For the molecule `COC(=O)c1ccccc1S(=O)(=O)NC(=O)Nc1nc(C)nc(OC)n1`, the Potency result was “inactive”.

As to `CC(Cl)CCl` (stereo not given), the Potency entry is “inactive”.

With `CN1[C@@H]2CC[C@H]1CC(O)C2` (stereo not given in full), the Potency result was “inactive”.

As for `CC(C)[C@@H](Nc1ccc(C(F)(F)F)cc1Cl)C(=O)OC(C#N)c1cccc(Oc2ccccc2)c1` (stereo not given in full), the Potency result was “inactive”.

`N#Cc1c[nH]cc1-c1cccc2c1OC(F)(F)O2`: the Potency entry is “inactive”.

As for `CC(=O)C(Cl)C(=O)N(C)C` (stereo not given), the Potency entry is “inactive”.

For `Nc1nc(N)c(N)c(N)n1`, the Potency result was “inactive”.
